Inconclusive results are not listed. Some compounds were tested as several samples or in several runs, with calls that do not always agree. Active and inactive are the calls of the source. Rule for the calls, unless noted: active = hit-call score of the fitted dose curve at least 0.9, where 1 is the maximum; inactive = score below 0.9.
Key:
[1] = target: Hepatocyte nuclear factor 4-alpha (Homo sapiens) (UniProt P41235); test: ATG_HNF4a_TRANS: Attagene TRANS-FACTORIAL HepG2 Assay for human Hepatocyte Nuclear Factor 4 alpha (HNF4a) (AID 2282982; active = hit-call score of the fitted dose curve at least 0.9, where 1 is the maximum); settings: HepG2 HNF4a transactivation reporter, mRNA readout
Sequence of Hepatocyte nuclear factor 4-alpha (Homo sapiens) (P41235 whole entry, looked up, the tested form may be a part): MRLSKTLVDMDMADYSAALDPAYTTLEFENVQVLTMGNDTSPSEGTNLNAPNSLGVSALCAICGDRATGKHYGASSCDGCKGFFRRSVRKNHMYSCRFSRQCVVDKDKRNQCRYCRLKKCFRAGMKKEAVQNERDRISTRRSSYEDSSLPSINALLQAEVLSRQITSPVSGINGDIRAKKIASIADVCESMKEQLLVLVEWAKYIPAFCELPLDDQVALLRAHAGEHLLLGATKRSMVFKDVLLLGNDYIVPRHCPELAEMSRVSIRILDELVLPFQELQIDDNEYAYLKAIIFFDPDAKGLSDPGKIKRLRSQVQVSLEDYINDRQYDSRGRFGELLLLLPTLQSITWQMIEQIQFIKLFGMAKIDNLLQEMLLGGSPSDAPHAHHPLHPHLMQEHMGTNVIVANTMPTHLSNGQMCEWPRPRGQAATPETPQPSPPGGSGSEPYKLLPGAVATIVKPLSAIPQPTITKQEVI
Method in brief: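 HepG2 cells transiently transfected with multiplexed GAL4-UAS reporter units responsive to chimeric NR-GAL4 proteins; compound exposure 24 h. Reporter mRNA quantified by RT-PCR, 6-FAM labelling, HpaI digestion and capillary electrophoresis; gain of signal versus DMSO baseline.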

[2] = ATG_M_06_TRANS: Attagene TRANS-FACTORIAL HepG2 Assay for M06 Transcription Factor (Internal Marker) (AID 2282983; active = hit-call score of the fitted dose curve at least 0.9, where 1 is the maximum;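 note: reporter transcript level by RT-PCR then capillary electrophoresis fluorescence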); settings: HepG2 Attagene TRANS M06 internal marker reporter
Method in brief: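 Transfect HepG2 with MRTUs → dose compounds 24 h → isolate RNA, oligo(dT) RT → PCR with reporter primers → 6-FAM primer extension → HpaI digest → CE fragment analysis. Positive direction vs DMSO.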

[3] = target: Nuclear receptor subfamily 4 group A member 2 (Homo sapiens) (UniProt P43354); test: ATG_NURR1_TRANS: Attagene TRANS-FACTORIAL HepG2 Assay for human Nuclear Receptor Related Protein 1 (NURR1) (AID 2282985; active = hit-call score of the fitted dose curve at least 0.9, where 1 is the maximum); settings: HepG2 Attagene TRANS reporter, mRNA readout
Sequence of Nuclear receptor subfamily 4 group A member 2 (Homo sapiens) (P43354 whole entry, looked up, the tested form may be a part): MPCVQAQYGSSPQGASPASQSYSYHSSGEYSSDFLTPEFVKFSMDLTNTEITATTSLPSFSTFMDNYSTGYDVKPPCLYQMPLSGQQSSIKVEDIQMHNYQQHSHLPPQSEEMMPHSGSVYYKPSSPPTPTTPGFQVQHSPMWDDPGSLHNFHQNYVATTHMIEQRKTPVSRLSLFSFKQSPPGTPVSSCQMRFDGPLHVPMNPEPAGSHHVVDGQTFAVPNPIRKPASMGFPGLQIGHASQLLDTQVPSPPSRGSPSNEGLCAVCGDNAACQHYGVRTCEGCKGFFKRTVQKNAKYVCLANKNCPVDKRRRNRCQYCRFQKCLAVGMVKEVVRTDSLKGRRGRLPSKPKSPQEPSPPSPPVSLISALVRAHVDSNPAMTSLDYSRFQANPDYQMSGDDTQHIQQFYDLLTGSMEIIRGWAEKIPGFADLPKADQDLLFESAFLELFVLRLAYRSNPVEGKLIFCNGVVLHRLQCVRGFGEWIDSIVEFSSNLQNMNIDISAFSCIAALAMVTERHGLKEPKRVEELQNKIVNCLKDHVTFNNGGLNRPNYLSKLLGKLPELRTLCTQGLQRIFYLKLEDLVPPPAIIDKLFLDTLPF
Method in brief: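 HepG2 cells transiently transfected with GAL4-UAS reporter units and chimeric NR-Gal4 constructs; chemical exposure 24 h. Reporter mRNA quantified by RT-PCR, fluorescent labelling and capillary electrophoresis; gain of signal fitted relative to DMSO baseline.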

[4] = target: Transcriptional activator Myb (Homo sapiens) (UniProt P10242); test: ATG_Myb_CIS: Attagene CIS-FACTORIAL HepG2 Assay for human Myeloblastosis (Myb) Proto-Oncogene Transcription Factor (AID 2282986); settings: HepG2 Attagene CIS-FACTORIAL Myb reporter transcription; actives raise or lower the signal
Sequence of Transcriptional activator Myb (Homo sapiens) (P10242 whole entry, looked up): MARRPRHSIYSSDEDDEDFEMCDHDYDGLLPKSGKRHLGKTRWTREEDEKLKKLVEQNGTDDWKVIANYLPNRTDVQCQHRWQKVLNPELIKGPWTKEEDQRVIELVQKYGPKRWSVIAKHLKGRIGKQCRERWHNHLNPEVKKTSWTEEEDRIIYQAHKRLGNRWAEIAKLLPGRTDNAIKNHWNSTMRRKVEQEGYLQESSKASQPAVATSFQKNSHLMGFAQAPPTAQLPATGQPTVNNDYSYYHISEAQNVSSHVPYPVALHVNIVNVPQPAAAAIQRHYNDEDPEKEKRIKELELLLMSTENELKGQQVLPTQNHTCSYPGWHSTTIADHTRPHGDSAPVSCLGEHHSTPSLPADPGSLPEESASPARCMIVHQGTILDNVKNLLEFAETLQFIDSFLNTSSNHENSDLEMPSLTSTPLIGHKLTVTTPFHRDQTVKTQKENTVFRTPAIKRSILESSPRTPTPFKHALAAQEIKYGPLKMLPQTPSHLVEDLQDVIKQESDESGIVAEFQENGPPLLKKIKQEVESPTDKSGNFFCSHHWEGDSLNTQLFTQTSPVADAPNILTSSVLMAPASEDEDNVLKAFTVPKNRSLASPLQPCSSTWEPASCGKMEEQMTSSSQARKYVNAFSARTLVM
Method in brief: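 Multiplexed cis-reporter system in HepG2: transient transfection, 24 h treatment, mRNA readout by RT-PCR and capillary electrophoresis. Both increases and decreases are scored versus DMSO negative control.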

[5] = ATG_NFI_CIS: Attagene CIS-FACTORIAL HepG2 Assay for human Nuclear Factor I (NFI) (AID 2282989); settings: HepG2 cis-regulatory reporter, NFI response element transcription; actives raise or lower the signal
Method in brief: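 After transient transfection of HepG2 with cis-promoter reporter constructs and 24 h dosing, RNA is reverse-transcribed, amplified, 6-FAM end-labelled and HpaI-digested before capillary analysis. Bidirectional curve fitting against DMSO.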

[6] = target: Myc proto-oncogene protein (Homo sapiens) (UniProt P01106); test: ATG_Myc_CIS: Attagene CIS-FACTORIAL HepG2 Assay for human Myelocytomatosis (Myc) Proto-Oncogene Transcription Factor (AID 2282990); settings: HepG2, Attagene cis-reporter transcription factor activity; actives raise or lower the signal
Sequence of Myc proto-oncogene protein (Homo sapiens) (P01106 whole entry, looked up): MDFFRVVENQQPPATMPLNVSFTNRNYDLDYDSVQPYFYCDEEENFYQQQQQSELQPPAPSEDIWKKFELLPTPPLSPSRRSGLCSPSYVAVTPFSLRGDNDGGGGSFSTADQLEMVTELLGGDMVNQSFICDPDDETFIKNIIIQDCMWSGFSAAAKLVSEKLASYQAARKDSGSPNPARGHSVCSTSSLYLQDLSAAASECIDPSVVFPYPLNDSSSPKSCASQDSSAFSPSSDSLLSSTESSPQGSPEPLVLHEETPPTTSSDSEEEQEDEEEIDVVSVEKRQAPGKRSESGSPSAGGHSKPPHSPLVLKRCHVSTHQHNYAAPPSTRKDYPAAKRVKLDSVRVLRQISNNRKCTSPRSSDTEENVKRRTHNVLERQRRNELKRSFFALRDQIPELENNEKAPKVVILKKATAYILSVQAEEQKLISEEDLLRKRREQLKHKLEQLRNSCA
Method in brief: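 DMSO-normalised, bidirectionally fitted reporter mRNA signal. HepG2 cells transfected with cis reporter constructs, treated 24 h; transcripts detected by RT-PCR, 6-FAM primer extension and CE.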

[7] = ATG_NF_kB_CIS: Attagene CIS-FACTORIAL HepG2 Assay for human Nuclear Factor Kappa B (NF-kB) (AID 2282991); settings: HepG2 Attagene cis-factorial NF-kB reporter mRNA; actives raise or lower the signal
Method in brief: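 After 24 h compound incubation, transfected HepG2 cells yield total RNA; reporter cDNA is PCR-amplified, end-labelled with 6-FAM, HpaI-digested and analysed on a genetic analyser. Endogenous factor activity, DMSO-referenced bidirectional fit.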

[8] = ATG_NRF2_ARE_CIS: Attagene CIS-FACTORIAL HepG2 Assay for human Nuclear Factor Erythroid 2 Related Factor 2 (NFR2) response to Antioxidant Response Elements (ARE) (AID 2282992); settings: HepG2 Attagene ARE/NRF2 reporter, transcription factor activity; actives raise or lower the signal
Method in brief: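 Cis-factorial assay: transfected HepG2 reporter library, 24 h dosing, mRNA readout via RT-PCR/CE; DMSO-referenced bidirectional analysis.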

[9] = ATG_Oct_MLP_CIS: Attagene CIS-FACTORIAL HepG2 Assay for human Octamer-Binding Transcription Factor (Oct) (AID 2282993); settings: HepG2 Attagene cis-factorial Oct reporter, mRNA; actives raise or lower the signal
Method in brief: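 Cells of the HepG2 line express promoter-controlled reporter sequences whose mRNA levels, after 24 h treatment, are measured by RT-PCR and capillary electrophoresis. Increases and decreases are scored relative to DMSO.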

[10] = target: Cellular tumor antigen p53 (Homo sapiens) (UniProt P04637); test: ATG_p53_CIS: Attagene CIS-FACTORIAL HepG2 Assay for human p53 Transcription Factor (AID 2282994); settings: HepG2 p53 cis-element reporter, Attagene mRNA; actives raise or lower the signal
Method in brief: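 Using HepG2 hepatoma cells carrying cis-acting multiplexed reporters, mRNA induction is detected after a 24 h exposure. Gain- and loss-of-signal responses are fitted relative to DMSO-treated cells.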

[11] = BSK_3C_TissueFactor: BioMAP Diversity Plus: 3C Assay for Tissue Factor Biomarker Activity (AID 2282997); settings: BioMAP 3C HUVEC, tissue factor biomarker readout; actives raise or lower the signal
Method in brief: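 ELISA read-out of Tissue Factor levels on human umbilical vein endothelium collected 24 h after chemical dosing. Gain or loss of signal was fitted relative to DMSO.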

[12] = BSK_3C_uPAR: BioMAP Diversity Plus: 3C Assay for Urokinase-type plasminogen activator receptor (uPAR) Biomarker Activity (AID 2282998); settings: BioMAP 3C HUVEC, uPAR biomarker ELISA; actives raise or lower the signal
Method in brief: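 Endothelial primary cells of human umbilical vein origin received test chemical; 24 h later uPAR was assayed by ELISA. Fitting was bidirectional, DMSO as negative control.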

[13] = target: Estrogen-related receptor gamma (Homo sapiens) (UniProt P62508); test: ATG_ERRg_TRANS: Attagene TRANS-FACTORIAL HepG2 Assay for human Estrogen-Related Receptor gamma (ERRg) (AID 2282977; active = hit-call score of the fitted dose curve at least 0.9, where 1 is the maximum;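 note: hits increase reporter signal over DMSO so potencies reflect activators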); settings: HepG2 Attagene TRANS reporter, ERRg transactivation
Sequence of Estrogen-related receptor gamma (Homo sapiens) (P62508 whole entry, looked up, the tested form may be a part): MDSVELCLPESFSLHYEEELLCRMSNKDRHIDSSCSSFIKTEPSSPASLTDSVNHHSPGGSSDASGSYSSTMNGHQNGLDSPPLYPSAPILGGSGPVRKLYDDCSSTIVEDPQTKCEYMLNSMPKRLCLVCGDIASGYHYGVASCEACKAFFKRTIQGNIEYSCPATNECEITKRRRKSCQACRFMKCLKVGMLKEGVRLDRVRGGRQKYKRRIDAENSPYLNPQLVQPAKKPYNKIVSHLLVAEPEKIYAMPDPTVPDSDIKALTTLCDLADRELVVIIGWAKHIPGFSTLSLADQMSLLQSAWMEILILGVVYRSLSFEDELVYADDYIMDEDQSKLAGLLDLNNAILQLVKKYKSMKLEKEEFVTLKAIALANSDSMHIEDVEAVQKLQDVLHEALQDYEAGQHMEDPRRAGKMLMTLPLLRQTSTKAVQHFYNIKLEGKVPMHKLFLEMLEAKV
Method in brief: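 Transient HepG2 transfectants, 24 h compound exposure, GAL4-UAS reporter mRNA by RT-PCR/6-FAM labelling/capillary electrophoresis; positive direction vs DMSO.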

[14] = target: Oxysterols receptor LXR-alpha (Homo sapiens) (UniProt Q13133); test: ATG_LXRa_TRANS: Attagene TRANS-FACTORIAL HepG2 Assay for human Liver X Receptor alpha (LXRa) (AID 2282980; active = hit-call score of the fitted dose curve at least 0.9, where 1 is the maximum); settings: HepG2 Attagene TRANS reporter, LXRa transactivation
Sequence of Oxysterols receptor LXR-alpha (Homo sapiens) (Q13133 whole entry, looked up, the tested form may be a part): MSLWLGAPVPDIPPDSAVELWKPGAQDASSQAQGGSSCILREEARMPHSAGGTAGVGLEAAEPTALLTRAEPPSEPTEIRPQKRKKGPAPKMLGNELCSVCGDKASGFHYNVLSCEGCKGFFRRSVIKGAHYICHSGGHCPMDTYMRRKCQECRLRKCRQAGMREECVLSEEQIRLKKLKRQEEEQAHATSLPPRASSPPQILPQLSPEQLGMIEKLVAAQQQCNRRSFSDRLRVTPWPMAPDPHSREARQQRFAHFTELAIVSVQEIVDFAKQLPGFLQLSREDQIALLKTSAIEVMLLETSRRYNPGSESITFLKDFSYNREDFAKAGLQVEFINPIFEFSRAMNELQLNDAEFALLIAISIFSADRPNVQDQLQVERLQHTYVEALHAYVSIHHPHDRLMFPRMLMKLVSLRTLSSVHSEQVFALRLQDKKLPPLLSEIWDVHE
Method in brief: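 Transfect HepG2 with GAL4-UAS multiplex reporter constructs (TRANS format, chimeric receptor-GAL4); treat 24 h; extract RNA, reverse-transcribe, PCR-amplify, FAM-label, HpaI-digest; resolve fragments by capillary electrophoresis. Upward response vs DMSO.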

[15] = target: Oxysterols receptor LXR-beta (Homo sapiens) (UniProt P55055); test: ATG_LXRb_TRANS: Attagene TRANS-FACTORIAL HepG2 Assay for human Liver X Receptor beta (LXRb) (AID 2282981; active = hit-call score of the fitted dose curve at least 0.9, where 1 is the maximum); settings: HepG2 Attagene TRANS GAL4-LXRb reporter, mRNA
Method in brief: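 HepG2 cells transiently transfected with multiple reporter transcription units carrying chimeric NR-Gal4 proteins acting on GAL4-UAS reporters; compound exposure 24 h. Reporter mRNA quantified by RT-PCR, 6-FAM labelling, HpaI digestion and capillary electrophoresis; gain of signal versus DMSO.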

[16] = target: Nuclear respiratory factor 1 (Homo sapiens) (UniProt Q16656); test: ATG_NRF1_CIS: Attagene CIS-FACTORIAL HepG2 Assay for human Nuclear Respiratory Factor 1 (NRF1) Orphan Gene (AID 2282987); settings: HepG2 NRF1 cis-element reporter, Attagene multiplex; actives raise or lower the signal
Sequence of Nuclear respiratory factor 1 (Homo sapiens) (Q16656 whole entry, looked up): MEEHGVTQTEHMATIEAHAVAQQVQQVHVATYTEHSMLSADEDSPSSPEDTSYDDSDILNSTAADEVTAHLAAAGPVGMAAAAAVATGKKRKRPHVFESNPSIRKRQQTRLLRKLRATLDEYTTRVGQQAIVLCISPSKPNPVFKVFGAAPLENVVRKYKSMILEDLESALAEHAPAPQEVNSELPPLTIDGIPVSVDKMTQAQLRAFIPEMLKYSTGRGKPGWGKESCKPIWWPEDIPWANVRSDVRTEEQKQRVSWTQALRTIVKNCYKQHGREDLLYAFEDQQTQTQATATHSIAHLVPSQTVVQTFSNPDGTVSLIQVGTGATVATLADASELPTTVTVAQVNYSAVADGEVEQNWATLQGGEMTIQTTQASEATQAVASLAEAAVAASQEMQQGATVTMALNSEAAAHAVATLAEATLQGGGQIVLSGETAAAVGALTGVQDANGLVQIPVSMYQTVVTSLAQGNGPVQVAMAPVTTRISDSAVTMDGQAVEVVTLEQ
Method in brief: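 Endogenous factor activity was captured via cis-element-driven reporter transcripts in HepG2 cells. Following 24 h chemical treatment, transcripts were quantified by RT-PCR and capillary electrophoresis.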

[17] = target: Glucocorticoid receptor (Homo sapiens) (UniProt P04150); test: ATG_GR_TRANS: Attagene TRANS-FACTORIAL HepG2 Assay for human Glucocorticoid Receptor (GR) (AID 2282978; active = hit-call score of the fitted dose curve at least 0.9, where 1 is the maximum;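 note: activators score as hits since higher reporter transcript over DMSO is fitted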); settings: HepG2 Attagene TRANS GR reporter, mRNA transcription
Sequence of Glucocorticoid receptor (Homo sapiens) (P04150 whole entry, looked up, the tested form may be a part): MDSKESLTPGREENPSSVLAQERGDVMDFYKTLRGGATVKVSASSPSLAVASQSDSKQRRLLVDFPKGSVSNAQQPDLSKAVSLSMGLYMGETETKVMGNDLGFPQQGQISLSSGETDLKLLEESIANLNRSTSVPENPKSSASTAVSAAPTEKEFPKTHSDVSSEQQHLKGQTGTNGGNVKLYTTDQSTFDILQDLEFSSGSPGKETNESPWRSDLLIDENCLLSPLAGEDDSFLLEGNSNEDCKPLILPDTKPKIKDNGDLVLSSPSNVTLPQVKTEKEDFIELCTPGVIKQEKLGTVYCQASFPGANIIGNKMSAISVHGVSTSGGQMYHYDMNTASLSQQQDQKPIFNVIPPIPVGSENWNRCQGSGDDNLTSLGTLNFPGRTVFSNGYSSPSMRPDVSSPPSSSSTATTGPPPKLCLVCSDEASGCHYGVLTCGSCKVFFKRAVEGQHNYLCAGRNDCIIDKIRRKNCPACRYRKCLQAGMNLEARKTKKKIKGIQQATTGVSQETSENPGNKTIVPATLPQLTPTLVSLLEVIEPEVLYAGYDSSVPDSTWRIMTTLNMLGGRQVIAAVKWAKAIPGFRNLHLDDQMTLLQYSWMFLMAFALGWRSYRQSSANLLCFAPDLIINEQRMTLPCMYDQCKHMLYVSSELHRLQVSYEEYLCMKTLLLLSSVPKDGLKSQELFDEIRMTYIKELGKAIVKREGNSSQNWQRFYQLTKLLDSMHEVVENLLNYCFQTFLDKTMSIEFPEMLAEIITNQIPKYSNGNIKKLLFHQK
Method in brief: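 HepG2 transient transfection, multiple reporter units, GAL4-UAS under NR-GAL4 chimera control. 24 h treatment. Reporter mRNA by RT-PCR/CE fluorescence, DMSO as negative control.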

[18] = ATG_GAL4_TRANS: Attagene TRANS-FACTORIAL HepG2 Assay for GAL4 (Internal Marker) (AID 2282976; active = hit-call score of the fitted dose curve at least 0.9, where 1 is the maximum); settings: HepG2 Attagene TRANS GAL4 internal marker reporter
Method in brief: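 First, HepG2 cells were transfected with reporter units under GAL4-UAS control. Next, they were treated with chemical for 24 h. Finally, RNA was reverse-transcribed, PCR-amplified, FAM-labelled and resolved by capillary electrophoresis, with induction scored against DMSO.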

[19] = target: Bile acid receptor (Homo sapiens) (UniProt Q96RI1); test: ATG_FXR_TRANS: Attagene TRANS-FACTORIAL HepG2 Assay for Farnesoid X Receptor (FXR) (AID 2282979; active = hit-call score of the fitted dose curve at least 0.9, where 1 is the maximum;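 note: hits raise reporter mRNA above DMSO so AC50 marks FXR activation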); settings: HepG2 Attagene TRANS FXR-GAL4 reporter transcription
Sequence of Bile acid receptor (Homo sapiens) (Q96RI1 whole entry, looked up, the tested form may be a part): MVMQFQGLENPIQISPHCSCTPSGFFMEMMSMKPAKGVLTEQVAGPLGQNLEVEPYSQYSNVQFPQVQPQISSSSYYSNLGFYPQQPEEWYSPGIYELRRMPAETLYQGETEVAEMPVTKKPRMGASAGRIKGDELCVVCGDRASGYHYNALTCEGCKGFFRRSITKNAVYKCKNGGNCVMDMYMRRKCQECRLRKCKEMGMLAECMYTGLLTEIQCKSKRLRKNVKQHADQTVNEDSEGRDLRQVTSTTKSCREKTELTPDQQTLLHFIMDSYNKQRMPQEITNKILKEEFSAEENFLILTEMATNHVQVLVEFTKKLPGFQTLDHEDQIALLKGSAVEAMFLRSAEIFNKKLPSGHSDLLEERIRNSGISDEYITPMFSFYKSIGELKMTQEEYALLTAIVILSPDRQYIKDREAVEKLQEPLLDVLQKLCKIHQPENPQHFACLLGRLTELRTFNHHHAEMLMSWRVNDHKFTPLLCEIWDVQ
Method in brief: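 Transient transfection of HepG2 with multiplexed GAL4-UAS reporter units; exogenous FXR-GAL4 chimera. Dose 24 h → TriZol RNA → oligo(dT) RT → PCR, 6-FAM primer extension, HpaI cut → CE. Gain vs DMSO.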

Measured: AC50

COC(=O)c1ccccc1S(=O)(=O)NC(=O)N(C)c1nc(C)nc(OC)n1
not listed: [13] | [14] | [15] | [16] | [17] | [18] | [19]
inactive: all other assays above

CC(C)OC(=O)Nc1cccc(Cl)c1
active: [8] 21 µM | [9] 39.4 µM
not listed: [15] | [16] | [17] | [18] | [19]
inactive: all other assays above

CCOC1Oc2ccc(OS(C)(=O)=O)cc2C1(C)C (stereo not drawn)
active: [8] 9.79 µM | [9] 23.9 µM
not listed: [2] | [10] | [13] | [16] | [17] | [18] | [19]
inactive: all other assays above

O=C(NC(=O)c1c(F)cccc1F)Nc1ccc(OC(F)(F)C(F)OC(F)(F)F)c(Cl)c1 (stereo not drawn)
active: [8] 13.8 µM | [9] 19.9 µM
not listed: [3] | [10] | [15] | [17] | [18] | [19]
inactive: all other assays above

N#CN
not listed: [10] | [13] | [14] | [15] | [16] | [17] | [18] | [19]
inactive: all other assays above

[2H]C1([2H])[n+]2ccccc2-c2cccc[n+]2C1([2H])[2H]
active: [5] 50 µM | [6] 13.3 µM | [7] 13.2 µM | [8] 14.8 µM
not listed: [3] | [13] | [14] | [16] | [18] | [19]
inactive: all other assays above

Clc1ccccc1-c1nnc(-c2ccccc2Cl)nn1
active: [8] 13.6 µM
inactive: [1] | [3] | [4] | [5] | [6] | [9] | [11] | [12]

CCOCN(C(=O)CCl)c1c(C)cccc1CC
active: [8] 1.21 µM
not listed: [1] | [2] | [14] | [15] | [17] | [19]
inactive: all other assays above

O=C(Nc1ccccc1)Nc1cnns1
active: [4] 78.3 µM | [5] 80.9 µM | [8] 50 µM | [9] 71.8 µM
not listed: [2] | [15] | [18]
inactive: all other assays above

CC(C)(C)C(O)/C(=C\c1ccc(Cl)cc1Cl)n1cncn1 (stereo not drawn)
active: [11] 36.7 µM | [12] 29.4 µM
inactive: [13] | [2] | [4] | [16] | [5] | [6] | [8] | [9] | [10]

COc1cc(OC)nc(NC(=O)NS(=O)(=O)c2cc(NC=O)ccc2C(=O)N(C)C)n1
not listed: [2] | [13] | [14] | [15] | [16] | [17] | [18]
inactive: all other assays above

Cc1cc(C)nc(NC(=O)NS(=O)(=O)c2ccccc2C(=O)OC2COC2)n1
active: [9] 50 µM
not listed: [3] | [14] | [16] | [18] | [19]
inactive: all other assays above

CC(C)N(C(=O)COc1nnc(C(F)(F)F)s1)c1ccc(F)cc1
inactive: [13] | [14] | [3] | [4] | [5] | [6] | [10] | [11] | [12]
active: [7] 12.6 µM | [8] 20.7 µM | [9] 17.2 µM

O=C(O)C(F)(F)C(F)(F)C(F)(F)C(F)(F)C(F)(F)C(F)(F)C(F)(F)F
inactive: [18] | [2] | [3] | [4] | [5] | [6] | [7] | [9] | [10] | [11] | [12]
active: [8] 84.7 µM [middle of 4 runs] | [12] 1.51 µM

COC(=O)c1ccccc1CS(=O)(=O)NC(=O)Nc1nc(OC)cc(OC)n1
inactive: [18] | [13] | [17] | [19] | [14] | [1] | [2] | [3] | [4] | [5] | [6] | [7] | [8] | [9] | [10] | [11] | [12]
active: [8] 24.2 µM
